Compound activity from PubChem.
Only some compounds are listed: those with a hit (about 6.2% of all), similar ones and a draw of the others.
HCMV antiviral: qHTS Assay for inhibitors of the human cytomegalovirus (HCMV); HFF cells, HCMV-luciferase reporter, 72 h; hits give low values; activity change, negative = inhibition, % at 57.5 µM; 410,000 compounds, 4.5% hits; in the data active = activity change below about -60%; inconclusive = no clear call, values can overlap the other calls; inactive = above about -39%
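Human foreskin fibroblasts infected with luciferase-reporter HCMV at MOI 1 PFU/cell, compounds at two doses. Luciferase measured 72 h post infection; normalized to buffer-only basal and Salinomycin (10uM) controls.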
FMDV antiviral: High Throughput Screening for Foot and Mouth Disease Virus Antivirals | Potency, µM (doses to about 57.9 µM), without a hit: top-dose activity change, negative = inhibition, most hits filed as inhibitors | 410,000 compounds, 1.2% hits | FMDV antiviral cell-based qHTS | AID 1159524, 2015; calls by dose curve; tested in HEK293T cells; also: read-out not given here; potency is read from the fitted curve at half-maximal effect; nearly all actives have a fitted effect of over 45% in size
MARV entry inh: qHTS for inhibitors of binding or entry into cells for Marburg Virus. AID 540276, 2011. 300,000 compounds, 1.8% hits. Marburg virus pseudotyped entry inhibition, cell reporter. Potency, µM (doses to about 37.8 µM), without a hit: at the top dose activity change, negative = inhibition, actives largely listed as inhibitors; calls by dose curve; tested in HEK293 cells; also: potency is read from the fitted curve at half-maximal effect
LASV entry inh: qHTS for Inhibitors of binding or entry into cells for Lassa Virus | 300,000 compounds, 1.2% hits | Lassa virus pseudotype entry inhibition, cell reporter | Potency, µM (series often up to 37.9 µM), without a hit: at the top dose activity change, negative = inhibition, actives largely listed as inhibitors; calls by dose curve; tested in HEK293 cells; also: potency is read from the fitted curve at half-maximal effect; nearly all actives have a fitted effect of over 50% in size
* hit, by the source's call; ? = inconclusive; / = no result shown; ! = not confirmed by another sample; [ ] = remark or other dose. % is scaled to controls: 0 for no effect and ±100 for the full control effect.

SMILES	HCMV antiviral	FMDV antiviral	MARV entry inh	LASV entry inh
O=C(Nc1nnc(-c2ccc(F)cc2)o1)c1cc(Cl)sc1Cl	?	-21.0%	?	?
O=C1NC(=O)/C(=C/c2ccc(OS(=O)(=O)c3ccc(F)cc3F)cc2)N1	-23.2	-23.2%	?	?
CCOC(=O)C1CCCN(C(=O)Cn2ncc3c4ccccc4n(Cc4ccc(F)cc4)c3c2=O)C1 (stereo unspecified)	5.7	-15.6%	?	?
CCCCCCCCN1C(=O)C(O)=C(C(C)=O)C1c1ccccn1 (stereo unspecified)	12.0	-15.6%	9.3%	13.9%
CCCOc1ccc(CC(=O)NNC(=S)Nc2ccccc2)cc1Br	37.2	0.0%	-2.0%	2.0%
O=C(Nc1ccccc1)[C@@H]1CCCN1S(=O)(=O)c1ccc(Cl)cc1	-29.2	-4.9%	-15.1%	15.8%
CC(C)CCn1c(SCC(=O)N2CC(=O)Nc3ccccc32)nc2scc(-c3cccs3)c2c1=O	-7.9	-12.9%	-17.1%	23.9%
Cc1sc2nc(CN3CCCCC3)nc(Nc3ccc4c(c3)OCCO4)c2c1C	-62.5*	-8.7%	-0.3%[46.1 µM]	-14.4%
COCCn1c(C)cc(C(=O)COC(=O)c2n[nH]c3ccccc23)c1C	3.8	11.2µM*	?	?
O=C(CCN1C(=O)C2C3C=CC(C4CC34)C2C1=O)Oc1cccc2cccnc12 (stereo unspecified)	-95.5*	-25.9%	16.4µM*	-20.2%
CN1CCc2c(OCC(=O)N3CCCc4ccccc43)cccc2C1=O	-11.3	?	3.16µM*	?
CCN(CC)c1sc(S(=O)(=O)c2ccccc2)nc1S(=O)(=O)c1ccc(C)cc1	-73.3*	36.2%	?	?
COc1ccccc1N(C)S(=O)(=O)c1ccc(C(=O)OCC(=O)NCCC2=CCCCC2)cc1	-61.8*	-10.7%	?	-11.3%
COc1ccc(C2=Nn3c(nnc3-c3ccccc3Cl)SC2)cc1OC1CCCC1	-93.7*	31.6µM*	/	/
Cc1cccc(C)c1NC(=O)CSc1nc(C)c(CC(=O)c2ccc(Br)cc2)c(C)c1C#N	42.9	0.0%	?	17.8µM*
O=C(Cc1ccc(F)cc1)Nc1ccccc1N1CCCC1	10.6	-11.0%	/	/
Cn1nc([N+](=O)[O-])nc1Oc1ccc2ccccc2c1	-64.7*	-5.9%	-7.2%	0.5%
O=C(NC1CC1)c1ccc2c(Cl)c3c(nc2c1)CCCC3	-61.7*	53.9%	/	/
C=CCn1c(=O)c2ccccc2n2nnc(C(=O)OCC)c12	-62.5*	10.2%	10.5%	20.2%
CCNc1ccc(S(=O)(=O)N(C)C)cc1NCC(=O)Nc1ccc(F)c(Cl)c1	-75.3*	7.2%	?	?
COC(=O)c1ccc(NC(=O)c2cn(-c3ccccc3)nc2-c2ccncc2)cc1	-97.8*	?	12.6µM*	-14.9%
C=CCN(c1ccccc1)S(=O)(=O)c1cccc(C(=O)Nc2cc(C)ccn2)c1	?	16.4%	8.91µM*	17.8µM*
CN(C)CCNC(=O)c1sc2nc(-c3ccccc3)cc(C(F)(F)F)c2c1N	-9.2	-25.3%	5.01µM*	?
CCCc1cc(=O)[nH]c2nnc(SCC(=O)Nc3ccc(C(C)=O)cc3)n12	-37.3	-11.9%	5.4%	9.2%
COc1ccc(C(=O)NCC(c2ccco2)N2CCOCC2)cc1OC (stereo unspecified)	-14.7	-4.3%	?	1.2%
SMILES	HCMV antiviral	FMDV antiviral	MARV entry inh	LASV entry inh
CN(c1ccccc1)S(=O)(=O)c1cccc(NC(=O)CCNC(=O)c2ccco2)c1	15.6	?	/	/
CC(C)CCN1C(=O)c2ccc(C(=O)Nc3ccc(O)cc3C(=O)O)cc2C1=O	30.9	-12.9%	/	/
Cc1ccc(C(O)(c2ccc(C)c(C)c2)C2CN3CCC2CC3)cc1C (stereo unspecified)	-97.3*	?	/	/
C=CCn1c(O)c(N=Nc2ccccc2)c2ccccc21	49.9	-4.0%	-14.4%[46.1 µM]	6.3%[46.1 µM]
CC(C)C(C)NC(=O)COc1ccc(-c2ccccc2)cc1 (stereo unspecified)	-19.5	-7.9%	-13.9%[46.1 µM]	-8.9%
O=C(c1ccccc1)N1CCN(CCc2ccccn2)CC1	-17.0	-4.2%	-12.1%[46.1 µM]	13.2%
Cc1ccc(Sc2ccc(N)cc2C#N)cc1	-16.7	-19.0%	1.1%	-3.6%
CN1C(=O)CSc2ccc(NC(=O)N3CCN(c4ccccc4)CC3)cc21	56.4	0.0%	-11.5%[46.1 µM]	1.3%
CCCc1nnc(NC(=O)CCC(=O)N2CCCCC2)s1	0.0	-1.0%	/	/
CN1C(=O)c2ccccc2Sc2ccc(NC(=O)Nc3ccccc3F)cc21	-2.2	2.5%	?	-20.7%[46.1 µM]
CC1CCC2(CC1)NC(=O)N(CC(=O)NCc1ccc3c(c1)OCO3)C2=O (stereo unspecified)	?	-11.2%	/	/
Cc1cccc(N2C(=O)CC(Sc3nccc(C)n3)C2=O)c1 (stereo unspecified)	-97.6*	-9.9%	11.1%	-4.5%
Cc1n[nH]c(C)c1CCCCOc1ccccc1	-82.4*	?	-21.1%[46.1 µM]	9.9%
CC(C)c1nnc(NC(=O)CCC(=O)NCc2ccccc2Cl)s1	8.5	-5.7%	6.6%[46.1 µM]	-8.0%[46.1 µM]
Cc1cc(C)c2c(CN3CCN(Cc4ccccc4)CC3)cc(=O)oc2c1	-61.7*	0.0%	/	/
CCOc1ccc(C2c3[nH]c4ccccc4c3CCN2C(=O)CCC2CCCC2)cc1 (stereo unspecified)	-80.5*	-5.7%	/	?
O=C(N=C1SC2CS(=O)(=O)CC2N1c1cccc(Cl)c1Cl)C1CCCO1 (stereo unspecified)	-28.1	9.6%	/	/
CCOC(=O)c1c(C)c2c(=O)[nH]cnc2n1-c1ccccc1	-62.1*	-26.6%	/	/
COCCn1c(C)cc(C(=O)COc2nc3ccccc3nc2C)c1C	-85.5*	-28.5%	?	-27.6%
CCC1=C(OC(=O)N(CC)CC)N2C(=O)OC(=NCC3CC3)[C@]2(Cc2ccccc2)[C@H]2C1=CC[C@H]1C(=O)N(CC(=O)OC)C(=O)[C@H]12	10.3	59.8%	/	/
Cc1cc(C)c(C)c(S(=O)(=O)NCc2ccc(C(=O)N3CCOCC3)cc2)c1C	-11.3	-10.0%	-15.9%	0.0%
CCOc1ccc(CN(C)C(=O)c2ccc(S(=O)(=O)N(C)c3ccccc3OC)cc2)cc1	?	22.4µM*	/	/
N#Cc1ccccc1OCC(=O)Nc1cc(S(=O)(=O)N2CCCCC2)ccc1N1CCOCC1	-2.4	-4.6%	?	-17.7%
O=C1N(c2ccccc2)C[C@@H]2C[C@@H](c3cccs3)N3CCC[C@@]123	?	-1.9%	/	/
CCOC(=O)C1=C(C)NC(=O)NC1c1ccc(-c2ccccc2F)o1 (stereo unspecified)	-61.4*	?	-10.8%	?
SMILES	HCMV antiviral	FMDV antiviral	MARV entry inh	LASV entry inh
COc1ccc(S(=O)(=O)N2CCOC2CNC(=O)C(=O)NCCc2ccc(OC)c(OC)c2)cc1 (stereo unspecified)	-67.7*	?	?	?
COC(=O)c1c(C)oc2ccc(NS(=O)(=O)c3cc(OC)ccc3OC)cc12	-61.6*	?	?	?
Clc1ccc(CN2CCCCCC2)cc1	17.6	-21.1%	-0.2%	9.6%
Nc1ncnc2c1nc(Br)n2C1O[C@H]2COP(=O)(O)O[C@@H]2C1O (stereo partly specified)	/	/	3.16µM*	/
CCOC(=O)c1c(C)nc(C(Cl)(Cl)Cl)nc1N	-35.7	1.9%	15.8%[46.1 µM]	20.2%[46.1 µM]
Cc1c(NC(=O)c2cc(-n3cnnc3)ccc2Cl)cccc1-c1nc2ccccc2o1	38.1	-5.8%	-25.9%	-19.3%
